# Compounds without any hit were thinned out: in the full panel of roughly 79,000, 15% have a hit. Values without a mark were called inactive. Calls of active or inactive are those of the source. Cut-off read from the data, not from the text of the source: active = growth inhibition above about 70%; inactive = the rest.
# Key:
# [1] = NCI Yeast Anticancer Drug Screen. Data for the rad52 strain (AID 147);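 note: 0% = growth of vehicle-treated control cultures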; conditions: S. cerevisiae rad52 mutant growth inhibition, hits give high values
# In short: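 The repair-mutant yeast strain was incubated with compounds, then growth was read and inhibition derived relative to vehicle.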
# [2] = NCI Yeast Anticancer Drug Screen. Data for the wt1 strain (AID 149);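 note: 0% = growth of vehicle-treated wt1 cultures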; conditions: S. cerevisiae wt1 strain (SPY 50644) growth inhibition, hits give high values
# In short: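 Each compound is tested on wt1 yeast and the loss of growth versus vehicle gives the inhibition value.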
# [3] = NCI Yeast Anticancer Drug Screen. Data for the rad50EPP+ strain (AID 151);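 note: 0% = growth of vehicle-treated control cultures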; conditions: S. cerevisiae rad50 mutant strain, hits give high values
# In short: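 Vehicle-normalised growth inhibition; rad50EPP+ yeast strain, altered in DNA damage repair, compound-treated.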
# [4] = NCI Yeast Anticancer Drug Screen. Data for the mgt1 strain (AID 153); conditions: S. cerevisiae mgt1 mutant growth inhibition, hits give high values
# In short: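 Vehicle-normalized growth inhibition is determined in mgt1 yeast, a strain selected for a defined alteration in DNA repair or cell cycle control.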
# [5] = NCI Yeast Anticancer Drug Screen. Data for the rad50 strain (AID 155);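 note: 0% = growth of vehicle-only cultures of the same strain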; conditions: S. cerevisiae rad50 strain growth inhibition, hits give high values
# In short: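 Vehicle-treated cultures provide the reference for the growth inhibition reported for compound-exposed, repair-deficient yeast.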
# [6] = NCI Yeast Anticancer Drug Screen. Data for the mec2-1 strain (AID 157); conditions: S. cerevisiae mec2-1 strain, hits give high values
# In short: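 Mutant yeast (mec2-1) grown with compound; growth inhibition relative to vehicle control reported.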
# [7] = NCI Yeast Anticancer Drug Screen. Data for the rad14 strain (AID 159);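 note: 0% = growth of vehicle-treated control cultures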; conditions: S. cerevisiae rad14 strain growth inhibition, hits give high values
# In short: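 Inhibition of growth is reported for a repair-deficient yeast mutant following compound treatment, calculated relative to cultures that received vehicle.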
# [8] = NCI Yeast Anticancer Drug Screen. Data for the sgs1 mgt1 strain (AID 161);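 note: 0% = growth of cultures given vehicle only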; conditions: S. cerevisiae sgs1 mgt1 strain, hits give high values
# In short: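 Growth of a repair-deficient yeast mutant was monitored after compound treatment and expressed as inhibition relative to vehicle-treated cultures.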
# [9] = NCI Yeast Anticancer Drug Screen. Data for the CLN2oe strain (AID 163);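 note: 0% = growth of vehicle-only control cultures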; conditions: S. cerevisiae CLN2oe strain, hits give high values
# In short: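 Compounds are applied to yeast harbouring a defined cell-cycle control change; reduced growth compared with vehicle-treated controls gives the value.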
# [10] = NCI Yeast Anticancer Drug Screen. Data for the cln2 rad14 strain (AID 165);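 note: 0% = growth equal to vehicle treated cultures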; conditions: S. cerevisiae cln2 rad14 strain, hits give high values
# In short: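 Readout is yeast growth inhibition versus vehicle-treated controls, using a strain with cln2 and rad14 alterations exposed to compound.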
# [11] = NCI Yeast Anticancer Drug Screen. Data for the bub3 strain (AID 167); conditions: S. cerevisiae bub3 mutant strain, hits give high values
# In short: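 Mutant yeast screening strain plus compound; vehicle-treated cultures serve as the 0% inhibition reference.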
# [12] = NCI Yeast Anticancer Drug Screen. Data for the wt2 strain (AID 169); conditions: S. cerevisiae wt2 strain growth inhibition, hits give high values
# In short: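 Against vehicle-treated controls, the growth of yeast exposed to each compound was compared, and the inhibition was recorded.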
# [13] = NCI Yeast Anticancer Drug Screen. Data for the mlh1 strain (AID 171);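 note: 0% = growth of vehicle-treated control cultures of the same strain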; conditions: S. cerevisiae mlh1 strain growth inhibition, hits give high values
# In short: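 Measured: yeast growth. Reference: vehicle-treated controls. Organism: strain with a defined alteration affecting DNA damage repair or cell cycle control, treated with compound.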
# [14] = NCI Yeast Anticancer Drug Screen. Data for the sgs1 strain (AID 173);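 note: 0% = growth of vehicle-only control cultures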; conditions: S. cerevisiae sgs1 mutant, hits give high values
# In short: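 Each compound was added to cultures of the altered yeast strain. Growth was recorded, and inhibition was derived by comparison with vehicle controls.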
# [15] = NCI Yeast Anticancer Drug Screen. Data for the mlh1 rad18 strain (AID 175); conditions: S. cerevisiae mlh1 rad18 strain growth inhibition, hits give high values
# In short: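 Genetically defined yeast (DNA repair-deficient) exposed to compounds; growth inhibition determined relative to vehicle.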
# [16] = NCI Yeast Anticancer Drug Screen. Data for the rad18 strain (AID 177); conditions: S. cerevisiae rad18 mutant growth inhibition, hits give high values
# In short: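 Vehicle-treated cultures served as the baseline for scoring compound-induced growth inhibition in DNA-repair-mutant yeast.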
# [17] = at 5.0 µM (retest, dose inferred, filed as 0.5)
# [18] = at 50.0 µM (retest, dose inferred, filed as 5.0)
smiles,measurement,setting,value
COc1ccc(OC)c2cc3ccccc3cc12,growth inhibition,[1]; at 1.2 µM,11%
same,growth inhibition,[1]; at 3.7 µM,-9%
same,growth inhibition,[1]; at 11.0 µM,6%
same,growth inhibition,[1]; at 33.0 µM,10%
same,growth inhibition,[1]; at 100.0 µM,17%
same,growth inhibition,[2]; at 1.2 µM,-19%
same,growth inhibition,[2]; at 3.7 µM,-19%
same,growth inhibition,[2]; at 11.0 µM,-12%
same,growth inhibition,[2]; at 33.0 µM,-8%
same,growth inhibition,[2]; at 100.0 µM,-4%
same,growth inhibition,[3]; at 1.2 µM,-13%
same,growth inhibition,[3]; at 3.7 µM,7%
same,growth inhibition,[3]; at 11.0 µM,46%
same,growth inhibition,[3]; at 33.0 µM,52%
same,growth inhibition,[3]; at 100.0 µM,60%
same,growth inhibition,[4]; at 1.2 µM,25%
same,growth inhibition,[4]; at 3.7 µM,14%
same,growth inhibition,[4]; at 11.0 µM,15%
same,growth inhibition,[4]; at 33.0 µM,18%
same,growth inhibition,[4]; at 100.0 µM,24%
same,growth inhibition,[5]; at 1.2 µM,-1%
same,growth inhibition,[5]; at 3.7 µM,-1%
same,growth inhibition,[5]; [17],52%
same,growth inhibition,[5]; at 11.0 µM,10%
same,growth inhibition,[5]; at 33.0 µM,17%
same,growth inhibition,[5]; [18],81% (active)
same,growth inhibition,[5]; at 50.0 µM,74.3% (active)
same,growth inhibition,[5]; at 100.0 µM,4%
same,growth inhibition,[6]; at 1.2 µM,-5%
same,growth inhibition,[6]; at 3.7 µM,-11%
same,growth inhibition,[6]; [17],63%
same,growth inhibition,[6]; at 11.0 µM,-6%
same,growth inhibition,[6]; at 33.0 µM,21%
same,growth inhibition,[6]; [18],87% (active)
same,growth inhibition,[6]; at 50.0 µM,85.2% (active)
same,growth inhibition,[6]; at 100.0 µM,8%
same,growth inhibition,[7]; at 1.2 µM,-4%
same,growth inhibition,[7]; at 3.7 µM,-6%
same,growth inhibition,[7]; at 11.0 µM,-3%
same,growth inhibition,[7]; at 33.0 µM,4%
same,growth inhibition,[7]; at 100.0 µM,18%
same,growth inhibition,[8]; [17],-24%
same,growth inhibition,[8]; [18],27%
same,growth inhibition,[8]; at 50.0 µM,73.1% (active)
same,growth inhibition,[9]; at 1.2 µM,12%
same,growth inhibition,[9]; at 3.7 µM,14%
same,growth inhibition,[9]; at 11.0 µM,16%
same,growth inhibition,[9]; at 33.0 µM,19%
same,growth inhibition,[9]; at 100.0 µM,3%
same,growth inhibition,[10]; [17],46%
same,growth inhibition,[10]; [18],51%
same,growth inhibition,[10]; at 50.0 µM,39.6%
same,growth inhibition,[11]; at 1.2 µM,22%
same,growth inhibition,[11]; at 3.7 µM,8%
same,growth inhibition,[11]; [17],36%
same,growth inhibition,[11]; at 11.0 µM,22%
same,growth inhibition,[11]; at 33.0 µM,33%
same,growth inhibition,[11]; [18],64%
same,growth inhibition,[11]; at 50.0 µM,89.7% (active)
same,growth inhibition,[11]; at 100.0 µM,32%
same,growth inhibition,[12]; at 1.2 µM,-23%
same,growth inhibition,[12]; at 3.7 µM,-28%
same,growth inhibition,[12]; at 11.0 µM,-16%
same,growth inhibition,[12]; at 33.0 µM,-8%
same,growth inhibition,[12]; at 100.0 µM,9%
same,growth inhibition,[13]; at 1.2 µM,14%
same,growth inhibition,[13]; at 3.7 µM,9%
same,growth inhibition,[13]; at 11.0 µM,8%
same,growth inhibition,[13]; at 33.0 µM,20%
same,growth inhibition,[13]; at 100.0 µM,19%
same,growth inhibition,[14]; at 1.2 µM,-12%
same,growth inhibition,[14]; at 3.7 µM,-12%
same,growth inhibition,[14]; at 11.0 µM,-5%
same,growth inhibition,[14]; at 33.0 µM,-1%
same,growth inhibition,[14]; at 100.0 µM,7%
same,growth inhibition,[15]; [17],48%
same,growth inhibition,[15]; [18],81% (active)
same,growth inhibition,[15]; at 50.0 µM,70.2% (active)
same,growth inhibition,[16]; at 1.2 µM,5%
same,growth inhibition,[16]; at 3.7 µM,4%
same,growth inhibition,[16]; at 11.0 µM,21%
same,growth inhibition,[16]; at 33.0 µM,24%
same,growth inhibition,[16]; at 100.0 µM,50%
CN=C(N)N/N=C/c1ccc2c(c1)Cc1ccccc1-2,growth inhibition,[1]; at 1.2 µM,6%
same,growth inhibition,[1]; at 3.7 µM,19%
same,growth inhibition,[1]; at 11.0 µM,20%
same,growth inhibition,[1]; at 33.0 µM,31%
same,growth inhibition,[1]; at 100.0 µM,94% (active)
same,growth inhibition,[2]; at 1.2 µM,0%
same,growth inhibition,[2]; at 3.7 µM,17%
same,growth inhibition,[2]; at 11.0 µM,4%
same,growth inhibition,[2]; at 33.0 µM,8%
same,growth inhibition,[2]; at 100.0 µM,44%
same,growth inhibition,[3]; at 1.2 µM,-6%
same,growth inhibition,[3]; at 3.7 µM,12%
same,growth inhibition,[3]; at 11.0 µM,23%
same,growth inhibition,[3]; at 33.0 µM,32%
same,growth inhibition,[3]; at 100.0 µM,97% (active)
same,growth inhibition,[4]; at 1.2 µM,-11%
same,growth inhibition,[4]; at 3.7 µM,-2%
same,growth inhibition,[4]; at 11.0 µM,1%
same,growth inhibition,[4]; at 33.0 µM,14%
same,growth inhibition,[4]; at 100.0 µM,92% (active)
same,growth inhibition,[5]; at 1.2 µM,-7%
same,growth inhibition,[5]; at 3.7 µM,-9%
same,growth inhibition,[5]; [17],10%
same,growth inhibition,[5]; at 11.0 µM,-12%
same,growth inhibition,[5]; at 33.0 µM,-2%
same,growth inhibition,[5]; [18],64%
same,growth inhibition,[5]; at 50.0 µM,72.8% (active)
same,growth inhibition,[5]; at 100.0 µM,92% (active)
same,growth inhibition,[6]; at 1.2 µM,9%
same,growth inhibition,[6]; at 3.7 µM,-4%
same,growth inhibition,[6]; [17],6%
same,growth inhibition,[6]; at 11.0 µM,-5%
same,growth inhibition,[6]; at 33.0 µM,-13%
same,growth inhibition,[6]; [18],92% (active)
same,growth inhibition,[6]; at 50.0 µM,23.1%
same,growth inhibition,[6]; at 100.0 µM,60%
same,growth inhibition,[7]; at 1.2 µM,-1%
same,growth inhibition,[7]; at 3.7 µM,-14%
same,growth inhibition,[7]; at 11.0 µM,-21%
same,growth inhibition,[7]; at 33.0 µM,-16%
same,growth inhibition,[7]; at 100.0 µM,88% (active)
same,growth inhibition,[8]; [17],24%
same,growth inhibition,[8]; [18],83% (active)
same,growth inhibition,[8]; at 50.0 µM,30.2%
same,growth inhibition,[9]; at 1.2 µM,-90%
same,growth inhibition,[9]; at 3.7 µM,-34%
same,growth inhibition,[9]; at 11.0 µM,-16%
same,growth inhibition,[9]; at 33.0 µM,-5%
same,growth inhibition,[9]; at 100.0 µM,80% (active)
same,growth inhibition,[10]; [17],-5%
same,growth inhibition,[10]; [18],27%
same,growth inhibition,[10]; at 50.0 µM,19.8%
same,growth inhibition,[11]; at 1.2 µM,-15%
same,growth inhibition,[11]; at 3.7 µM,-4%
same,growth inhibition,[11]; [17],30%
same,growth inhibition,[11]; at 11.0 µM,-8%
same,growth inhibition,[11]; at 33.0 µM,3%
same,growth inhibition,[11]; [18],100% (active)
same,growth inhibition,[11]; at 50.0 µM,22.4%
same,growth inhibition,[11]; at 100.0 µM,73% (active)
same,growth inhibition,[12]; at 1.2 µM,-44%
same,growth inhibition,[12]; at 3.7 µM,-17%
same,growth inhibition,[12]; at 11.0 µM,-15%
same,growth inhibition,[12]; at 33.0 µM,34%
same,growth inhibition,[12]; at 100.0 µM,98% (active)
same,growth inhibition,[13]; at 1.2 µM,-24%
same,growth inhibition,[13]; at 3.7 µM,-18%
same,growth inhibition,[13]; at 11.0 µM,-17%
same,growth inhibition,[13]; at 33.0 µM,-10%
same,growth inhibition,[13]; at 100.0 µM,91% (active)
same,growth inhibition,[14]; at 1.2 µM,12%
same,growth inhibition,[14]; at 3.7 µM,35%
same,growth inhibition,[14]; at 11.0 µM,50%
same,growth inhibition,[14]; at 33.0 µM,58%
same,growth inhibition,[14]; at 100.0 µM,93% (active)
same,growth inhibition,[15]; [17],42%
same,growth inhibition,[15]; [18],85% (active)
same,growth inhibition,[15]; at 50.0 µM,81.2% (active)
same,growth inhibition,[16]; at 1.2 µM,-5%
same,growth inhibition,[16]; at 3.7 µM,-15%
same,growth inhibition,[16]; at 11.0 µM,-12%
same,growth inhibition,[16]; at 33.0 µM,1%
same,growth inhibition,[16]; at 100.0 µM,90% (active)

# Reference: PubChem BioAssay (NCI)
